Here are results for eight molecules from PubChem BioAssay (NCI).

Among the test systems are NCI-H23 lung; NCI-H226 lung; NCI-H322M lung; HOP-62 NSCLC; NCI-H460 lung; NCI-H522 lung; A549/ATCC NSCLC; 786-0 renal; COLO 205 colon; DU-145 prostate; K-562 leukemia; MALME-3M melanoma; MDA-MB-231 breast; SF-268 CNS; SF-295 CNS; SF-539 CNS; UACC-257 melanoma; M14 melanoma; HCT-15 colon; RXF 393 renal.
Holding throughout (assay): NCI-60 one-dose screen, 48 h (100 = growth as untreated, 0 = no growth, -100 = all killed)
Holding throughout (conditions): 10 µM

Compounds without any hit were thinned out: in the full panel of roughly 83,000, 20% have a hit.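 In brief: 96-well plates, 48 h treatment, single concentration, percent growth endpoint.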 Unmarked numbers belong to inactive results. Calls of active or inactive are those of the source. The calls were made as follows: active = growth percent below 10; inactive = the rest.

`CCN(CC)CCCOCCCNc1cc(OC)cc2cccnc12`: the growth in the assay on NCI-H23 lung was 83.8%; with NCI-H226 lung it was 85%; in the assay with NCI-H322M lung, 98.7%; with HOP-62 NSCLC, 91.7%; with NCI-H460 lung it was 103%; in the assay with NCI-H522 lung, 82.5%. Also, the growth in the assay with A549/ATCC NSCLC is 93.4%; with 786-0 renal, 104%; in the assay on COLO 205 colon it was 31.2%; with DU-145 prostate it was 116%; in the assay with K-562 leukemia, 94.3%; in the assay on MALME-3M melanoma, 104%. Also, the growth was 78% in the assay with MDA-MB-231 breast; 96.7% in the assay with SF-268 CNS; 101% in the assay with SF-295 CNS; 108% in the assay with SF-539 CNS; 83.1% with UACC-257 melanoma; 106% in the assay with M14 melanoma. The growth in the assay with HCT-15 colon was 102%.

In the case of `CN1CCC2(CC1)NC(=O)c1c(c3ccc(Cl)c(Cl)c3n1C)C2C#N` (configuration not stated), the growth is 76.6% in the assay with NCI-H23 lung; 53.8% in the assay on NCI-H226 lung; 85.6% in the assay on NCI-H322M lung; 58% with HOP-62 NSCLC; 49% in the assay on NCI-H460 lung; 76.3% in the assay with NCI-H522 lung. The growth with A549/ATCC NSCLC is 63.7%; in the assay with 786-0 renal, 68.7%; in the assay on COLO 205 colon, 58%; in the assay with DU-145 prostate, 92.4%; in the assay with K-562 leukemia, 80.1%; with MALME-3M melanoma it was 98.3%. Besides, the growth is 55% in the assay with MDA-MB-231 breast; 67.4% in the assay on SF-268 CNS; 94.9% in the assay on SF-295 CNS; 76% with SF-539 CNS; 65.2% in the assay with UACC-257 melanoma; 23.8% with M14 melanoma. Also, in the assay with HCT-15 colon, the growth was 82.6%.

Turning to `COc1cc(C(=C2O[C@@H]([C@H]3COC(C)(C)O3)[C@H]3OC(C)(C)O[C@@H]23)c2cc(OC)c(OC)c(OC)c2)cc(OC)c1OC`, the growth in the assay on NCI-H23 lung is 95.2%; in the assay with NCI-H226 lung, 94.4%; in the assay on NCI-H322M lung, 103%; with HOP-62 NSCLC, 104%; in the assay with NCI-H460 lung it was 111%; with NCI-H522 lung, 106%. In addition, the growth with A549/ATCC NSCLC was 106%; in the assay on 786-0 renal, 97.2%; in the assay on COLO 205 colon, 117%; in the assay with DU-145 prostate it was 112%; with K-562 leukemia it was 91.8%; in the assay with MALME-3M melanoma, 123%. Further, the growth with MDA-MB-231 breast was 91.6%; in the assay with SF-268 CNS, 113%; in the assay on SF-295 CNS, 110%; in the assay with SF-539 CNS, 111%; in the assay with UACC-257 melanoma it was 105%; with M14 melanoma, 106%. Also, the growth with HCT-15 colon is 103%.

With `COc1cc(C2CC(c3ccc(Nc4ccnc5cc(Cl)ccc45)cc3)=NN2c2ccc(Cl)cc2)cc(OC)c1OC` (configuration not stated), the growth is 74.4% with NCI-H23 lung; 82.9% with NCI-H226 lung; 75.8% in the assay on NCI-H322M lung; 46.8% in the assay with HOP-62 NSCLC; 43.4% in the assay on NCI-H460 lung; 9.33% (active) with NCI-H522 lung. Further, the growth in the assay on A549/ATCC NSCLC was 44.6%; in the assay on 786-0 renal, 68.8%; in the assay on COLO 205 colon, 75.7%; in the assay on DU-145 prostate, 64%; in the assay with K-562 leukemia, 6.22% (active); with MDA-MB-231 breast, 42.6%. Further, the growth in the assay on RXF 393 renal is 60.4%; in the assay on SF-268 CNS, 48.5%; with SF-295 CNS, 28.8%; with SF-539 CNS, 59.3%; in the assay on UACC-257 melanoma it was 61.3%; in the assay on M14 melanoma, 38.2%. In addition, the growth with HCT-15 colon was 45.4%.

Turning to `COc1ccc2nc3ccccc3c(NCCNCC(C)O)c2c1` (configuration not stated), the growth in the assay with NCI-H23 lung was -2.17% (active); with NCI-H226 lung, -4.19% (active); in the assay on NCI-H322M lung, -3.32% (active); with HOP-62 NSCLC, -13.6% (active); in the assay with NCI-H460 lung, -10.8% (active); in the assay on NCI-H522 lung it was -26.5% (active). In addition, the growth in the assay on A549/ATCC NSCLC is -36.4% (active); in the assay on 786-0 renal, 0.024% (active); with COLO 205 colon, -27.5% (active); in the assay on DU-145 prostate, 9.52% (active); in the assay on K-562 leukemia it was 9.22% (active); in the assay with MALME-3M melanoma, -13.7% (active). Moreover, the growth was -28.2% (active) in the assay with MDA-MB-231 breast; 8.57% (active) in the assay with SF-268 CNS; 7.81% (active) in the assay on SF-295 CNS; 6.66% (active) with SF-539 CNS; 7.95% (active) with UACC-257 melanoma; 11.3% in the assay with M14 melanoma. Also, the growth in the assay with HCT-15 colon is 23.1%.

Turning to `CCN(CC)CCC(CNc1c(C)cnc2cc(Cl)ccc12)c1ccc(Cl)cc1` (configuration not stated), the growth with NCI-H23 lung was 61.3%; with NCI-H226 lung it was 102%; in the assay with NCI-H322M lung, 53.8%; with HOP-62 NSCLC, 66.2%; in the assay with NCI-H460 lung, 67.7%; in the assay on NCI-H522 lung, 31.7%. The growth in the assay on A549/ATCC NSCLC is 64.7%; in the assay on 786-0 renal, 58.2%; in the assay on COLO 205 colon, -45.5% (active); with DU-145 prostate, 79%; in the assay with K-562 leukemia, 7.15% (active); in the assay with MALME-3M melanoma, -57.9% (active). The growth in the assay on MDA-MB-231 breast was 27.3%; in the assay with SF-268 CNS it was 67.5%; with SF-295 CNS it was 51.4%; in the assay on SF-539 CNS it was -52.3% (active); in the assay with UACC-257 melanoma, -58.3% (active); in the assay with M14 melanoma it was -67.3% (active). Also, the growth with HCT-15 colon is 35%.

`CC/C(=N\N=C(/CC)c1ccc(Br)cc1)c1ccc(Br)cc1`: the growth with NCI-H23 lung was 86.2%; with NCI-H226 lung, 94%; with NCI-H322M lung it was 108%; with HOP-62 NSCLC, 94.9%; in the assay on NCI-H460 lung, 105%; in the assay with NCI-H522 lung, 71.5%. Besides, the growth in the assay on A549/ATCC NSCLC was 98.7%; in the assay with 786-0 renal, 98.9%; in the assay on COLO 205 colon, 100%; with DU-145 prostate, 116%; in the assay on K-562 leukemia it was 109%; in the assay on MALME-3M melanoma, 90.5%. Besides, the growth in the assay with MDA-MB-231 breast was 103%; with SF-268 CNS, 103%; in the assay with SF-295 CNS it was 93.9%; in the assay on SF-539 CNS, 99.3%; with UACC-257 melanoma, 108%; with M14 melanoma it was 98.3%. The growth in the assay with HCT-15 colon is 85.4%.

On to `O=C(Nc1ccc(Cl)c(Cl)c1)Nc1c(Oc2ccc(Cl)c(Cl)c2)ccc(Cl)c1S(=O)(=O)O`, for which the growth in the assay with NCI-H23 lung was 39.5%; in the assay with NCI-H226 lung, 66%; in the assay with NCI-H322M lung it was 50.8%; in the assay on HOP-62 NSCLC, 49.4%; with NCI-H460 lung, 9.02% (active); in the assay with NCI-H522 lung it was -1.66% (active). The growth with A549/ATCC NSCLC is 37%; with 786-0 renal, 35%; in the assay on COLO 205 colon, -13.9% (active); in the assay on DU-145 prostate it was 21.1%; in the assay on K-562 leukemia, 9.98% (active); in the assay with MDA-MB-231 breast it was 39.5%. The growth in the assay with RXF 393 renal is -14.3% (active); in the assay with SF-268 CNS, 52.1%; with SF-295 CNS, -27.2% (active); in the assay with SF-539 CNS, 4% (active); in the assay with UACC-257 melanoma, 61.9%; in the assay with M14 melanoma it was 19.3%. Moreover, in the assay on HCT-15 colon, the growth was 39.6%.
